Measurements as given in PubChem BioAssay.
The source made the active and inactive calls.

Experiments:
[1] = A549 cell viability effects, profiling panel, calcein-AM fluorescence, 48 h, basal (AID 1162); details: higher = more signal
[2] = adipocyte viability effects, profiling panel, cell-based, 3T3-L1 adipocytes, calcein-AM fluorescence, 48 h, basal (AID 1163); details: 3T3-L1 adipocytes viability, higher = more signal
[3] = HepG2 cell viability effects, profiling panel, calcein-AM fluorescence, 48 h, basal (AID 1164); details: higher = more signal
[4] = MM1S cell viability effects, profiling panel, calcein-AM fluorescence, 48 h, basal (AID 1165); details: higher = more signal;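 note: viability of MM1S multiple myeloma cells under basal unstimulated conditions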
[5] = basal RPMI8226 viability, no added stimulus, profiling panel, cell-based, calcein-AM fluorescence, 48 h, PK04 Diversity Set (AID 1166); details: RPMI8226 myeloma viability, higher = more signal;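 note: cells grown under basal conditions without added stimulus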
[6] = basal HepG2 mitochondrial membrane potential changes, profiling panel, cell-based, JC-1 fluorescence, 24 h, 100 nL compound (AID 1167); details: higher = more signal
[7] = basal 3T3-L1 adipocyte mitochondrial potential changes, profiling panel, cell-based, JC-1 fluorescence, 3T3-L1 adipocytes, 24 h, 100 nL compound (AID 1168); details: JC-1 mitochondrial fluorescence, higher = more signal, called active from +8 up or from −8 down
[8] = basal RPMI8226 mitochondrial membrane potential changes, profiling panel, cell-based, JC-1 fluorescence, 24 h, 100 nL compound (AID 1169); details: RPMI8226 myeloma, JC-1 mitochondrial potential fluorescence, higher = more signal
[9] = basal MM1S mitochondrial membrane potential changes, profiling panel, cell-based, JC-1 fluorescence, 24 h, 100 nL compound (AID 1170); details: higher = more signal
[10] = A549 lung cancer cell viability effects, profiling panel, resazurin fluorescence, 24 h, PK04 Diversity Set (AID 1171); details: higher = more signal, called active from +8 up or from −8 down
Note: test concentration not given here.

| Compound | z-score [1] | z-score [2] | z-score [3] | z-score [4] | z-score [5] | z-score [6] | z-score [7] | z-score [8] | z-score [9] | z-score [10] |
| --- | --- | --- | --- | --- | --- | --- | --- | --- | --- | --- |
| C=CCNC(=O)[C@@H]1[C@H]2C(=O)O[C@H](c3ccccc3)[C@H](c3ccccc3)N2[C@H](c2ccc(OCCO)cc2)[C@@]12C(=O)Nc1ccc(C#CC3=CCCCC3)cc12 | -1.25 | 0.73 | -1.18 | -2.12 | -2.66 | -1.11 | -0.194 (inactive) | -1.19 | -1.24 | -1.49 (inactive) |
| COCCCNC(=O)[C@]1(Cc2ccccc2CN=[N+]=[N-])N=C(c2ccc(OCCCO)cc2)O[C@@H]1c1ccccc1N=[N+]=[N-] | -0.532 | -0.541 | -0.576 | -2.96 | -3.93 | 1.27 | 1.16 (inactive) | -1.12 | -2.77 | -2.12 (inactive) |
| COC(=O)C1=CC(CCCO)=CC(c2ccc(CN3CCCC3)cc2)N(C)C=C1C(=O)OC (stereo not given) | 0.71 | -0.0962 | 0.204 | 0.608 | 0.433 | 0.91 | 0.735 (inactive) | 0.173 | -0.537 | -0.632 (inactive) |
| COC(=O)[C@H](Cc1ccccc1)N1CC(C)(OC)O[C@@H](Cc2ccccc2)[C@H]1/C=C/C1CC1 (stereo not given in full) | -0.572 | -0.317 | 0.299 | 0.391 | -0.304 | 0.208 | -0.394 (inactive) | 0.28 | -0.521 | 0.379 (inactive) |
| O=C1O[C@H](c2ccccc2)[C@H](c2ccccc2)N2[C@H]1[C@@H](C(=O)N1CCN(c3ncccn3)CC1)[C@]1(C(=O)Nc3ccc(C#CC4(O)CCCCCC4)cc31)[C@H]2c1ccc(O)cc1 | 1.84 | 0.783 | 1.58 | 0.0827 | -0.153 | -0.553 | -0.166 (inactive) | -0.259 | 0.18 | 1.17 (inactive) |
| CCCCCCCCCCC(O)C1C=CC2C(=O)N(C)C(=O)C2N1Nc1ccccc1 (stereo not given) | -2.46 | -1.27 | -1.38 | -3.85 | -4.07 | -1.18 | -0.92 (inactive) | -0.744 | 0.0317 | -0.545 (inactive) |
| CC[C@@H](O[Si](C#C[Si](C(C)C)(C(C)C)C(C)C)(C(C)C)C(C)C)c1cn([C@H](C)c2ccccc2)nn1 | -0.7 | -0.685 | -0.499 | 0.375 | 0.253 | -0.0266 | -1.02 (inactive) | 0.0594 | -0.876 | 0.566 (inactive) |
| C[C@H]1C2[C@H](Cc3ccccc3)NC(=O)[C@]23C(=O)N[C@@H](Cc2ccccc2)C(=O)N2CCC[C@H]2C(=O)NC/C=C/CC/C=C/C3[C@@H]2O[C@]12C (stereo not given in full) | -0.168 | 1.18 | -0.512 | -0.132 | -0.876 | 1.11 | 0.308 (inactive) | 0.0536 | 0.793 | -0.0612 (inactive) |
| C[N+](C)(C)CCCC[C@@H]1NC(=O)[C@H]2C[C@@H](C(=O)O)[C@@H](c3ccc(O)cc3)N2C1=O | 0.434 | 0.291 | 0.0336 | -3.12 | 0.442 | 1.93 | -0.301 (inactive) | -0.2 | -1.26 | 0.554 (inactive) |
| COC(=O)C(CC#Cc1ccc2c(c1)[C@]1(C(=O)N2)[C@H](C(N)=O)[C@H]2C(=O)O[C@H](c3ccccc3)[C@H](c3ccccc3)N2[C@@H]1c1ccccc1OCCO)C(=O)OC | -0.782 | -0.436 | -4.23 | -3.4 | -4.62 | -0.82 | 4.3 (inactive) | -1.18 | -2.2 | -2.83 (inactive) |
| CN1C(=O)C2CC=C(C3=CCO[C@@H]3[C@H]3CCCN3S(=O)(=O)c3ccccc3[N+](=O)[O-])CC2C1=O (stereo not given in full) | -0.477 | 0.102 | 0.302 | -0.355 | -0.0289 | -1.25 | -0.655 (inactive) | -0.12 | -0.242 | 0.47 (inactive) |
| COc1ccc(NN2C(C(O)c3ccc(F)cc3)C=CC3C(=O)N(C4CCCCC4)C(=O)C32)cc1 (stereo not given) | -0.705 | -0.17 | -0.0716 | -1.05 | -1.08 | -0.496 | -1.23 (inactive) | -0.169 | -0.191 | 0.227 (inactive) |
| O=C1O[C@H](c2ccccc2)[C@H](c2ccccc2)N2[C@H]1[C@@H](C(=O)O)[C@]1(C(=O)Nc3ccc(C#CC4(O)CCCCCC4)cc31)[C@H]2c1ccccc1OCCO | 0.631 | 0.0596 | -0.0165 | -3.38 | -4.15 | -2.61 | -0.521 (inactive) | -0.911 | -0.681 | 0.95 (inactive) |
| O=C1N(Cc2ccccc2)c2ccccc2C[C@@]12N=C(c1ccc(OCCCO)cc1)O[C@H]2c1ccccc1 | -1.32 | 0.84 | -1.86 | -3.33 | -4.24 | -0.237 | -0.0792 (inactive) | -1.29 | 0.811 | -1.63 (inactive) |
| CC(=O)NCCCC[C@@H]1NC(=O)[C@H]2C[C@@H](C(=O)O)[C@@H](c3cccc(OCCO)c3)N2C1=O | -0.103 | -0.349 | 0.276 | 0.34 | 0.928 | 0.0103 | -0.55 (inactive) | -0.809 | -0.401 | 0.354 (inactive) |
| COc1ccc([Si](C)(C)[C@H]2[C@H](CC(=O)N(CCO)Cc3ccccc3)O[C@@]3(C(=O)N(Cc4ccc(N5C(=O)c6cccc7cccc5c67)cc4)c4ccccc43)[C@@H]2C)cc1 | -1.12 | 1.59 | -0.899 | -0.998 | -3.8 | 0.488 | -0.381 (inactive) | -1.05 | -0.091 | -2.22 (inactive) |
| C=CC[C@H](O)c1ccc(O)c(F)c1 | -0.402 | 0.329 | -0.821 | -0.229 | -0.426 | -0.737 | 0.083 (inactive) | -0.153 | 0.384 | -0.396 (inactive) |
| C=CCNC(=O)[C@H]1[C@@H]2C(=O)O[C@@H](c3ccccc3)[C@@H](c3ccccc3)N2[C@@H](c2ccc(O)cc2)[C@]12C(=O)N(C(=O)OCCOC)c1ccc(C#Cc3ccc(OC)cc3)cc12 | -0.98 | -1.44 | 0.147 | -1.26 | -1.2 | -1.62 | 0.202 (inactive) | -0.625 | -0.804 | -0.0733 (inactive) |
| CC(C)N1C(=O)[C@@]2(Cc3ccccc31)c1ccccc1C(=O)N(Cc1ccccc1C(F)(F)F)[C@H]2c1ccc(CO)cc1 | -0.262 | 0.523 | 0.133 | -0.895 | -1.27 | -0.77 | 0.109 (inactive) | 0.0301 | 1.03 | 0.752 (inactive) |
| COc1ccc([Si](C)(C)[C@H]2[C@H](CC(=O)N3CCC[C@H]3CO)O[C@@]3(C(=O)N(Cc4cccc(N5CCCCC5=O)c4)c4ccccc43)[C@@H]2C)cc1 | 0.239 | 0.112 | -0.134 | -2.65 | -3.15 | 2.8 | 0.0592 (inactive) | -0.893 | 0.286 | 0.423 (inactive) |
| CCOC(=O)C[C@H]1[C@H](OC(=O)c2ccc(-c3ccccc3)cc2)[C@@H](NC(=O)c2ccc(-c3ccccc3)cc2)c2cc(OCCCO)ccc2N1C(=O)c1ccccc1 | -0.555 | -0.132 | -0.134 | 0.125 | -0.473 | 0.642 | -0.45 (inactive) | 0.812 | 0.0869 | -0.769 (inactive) |
| Cc1ccc(S(=O)(=O)N2[C@@H](c3ccccc3)C(C(=O)O)=C[C@H]2C(C)(C)C)cc1 | -0.756 | -0.625 | -0.558 | 0.611 | -0.711 | -0.747 | -0.465 (inactive) | -0.369 | -0.953 | -1.11 (inactive) |
| O=C1C2C=CC(C(O)c3ccccn3)N(Nc3ccc([N+](=O)[O-])cc3)C2C(=O)N1c1ccccc1 (stereo not given) | -0.264 | -0.723 | 0.19 | -0.416 | -0.737 | -1.47 | -1.83 (inactive) | -0.187 | -1.13 | -0.0475 (inactive) |
| CC[C@@H]1C=C(C(=O)O)[C@H](c2cccc(Cl)c2)N1S(=O)(=O)c1ccc(C)cc1 | -0.0107 | -0.762 | 0.223 | 0.126 | 0.0221 | -0.743 | -0.41 (inactive) | -0.623 | -0.343 | -0.628 (inactive) |
| CC(C)N1CC=CC23O[C@@H]4/C=C\CCCOC(=O)C4[C@H]2C(=O)N(C(C)CO)[C@@H]3C1=O (stereo not given in full) | 0.0513 | 0.512 | -0.145 | 0.967 | 0.629 | 0.412 | -1.54 (inactive) | 0.0317 | -1.08 | 0.753 (inactive) |
| CCOC(=O)C[C@H]1[C@H](OC(=O)c2cc3ccccc3oc2=O)[C@@H](NC(=O)Cc2ccc(OC)cc2)c2cc(OCCCO)ccc2N1C(=O)Cc1ccc(OC)cc1 | 1.16 | 1.68 | 0.37 | 0.789 | 0.148 | 0.164 | -0.3 (inactive) | 0.301 | -0.985 | 0.551 (inactive) |
| O=C1NC(=O)C2C1C=CC(C(O)C(O)CO)N2Nc1ccccn1 (stereo not given) | 0.159 | -0.28 | 2.19 | 0.434 | 0.476 | 0.361 | 0.117 (inactive) | -0.627 | 0.123 | -1.65 (inactive) |
| Cc1ccc(N2C(=O)c3ccccc3[C@@H](C(=O)NCCN3CCOCC3)[C@@H]2c2ccc(CO)cc2)nc1 | -0.619 | 0.112 | -0.45 | 0.128 | 0.0765 | -0.274 | 0.111 (inactive) | -0.171 | 0.235 | 0.444 (inactive) |
| COC(=O)[C@H]1N=C(c2ccc(OCCCO)cc2)O[C@H]1c1ccccc1N=[N+]=[N-] | -0.206 | 0.323 | -0.151 | -0.862 | -1.44 | -0.434 | -0.419 (inactive) | -0.739 | 0.567 | -0.15 (inactive) |
| COCCOC(=O)N1C(=O)[C@@]2(c3cc(C#CCNC(N)=O)ccc31)[C@H](C(N)=O)[C@H]1C(=O)O[C@H](c3ccccc3)[C@H](c3ccccc3)N1[C@@H]2c1ccc(O)cc1 | 1.05 | -0.142 | 0.779 | 0.394 | -0.896 | -0.507 | -0.0468 (inactive) | -0.883 | 0.326 | 1.22 (inactive) |
